Experimental data reported in PubChem BioAssay (EPA / NIEHS).
Where “and” joins values, the source holds several entries; their conditions need not be identical. Equal entries are not always repeated. Where a structure was tested more than once in an assay, its records may differ in their call. Calls of active or inactive are those of the source. Rule for the calls: active = hit-call score of the fitted dose curve at least 0.9, where 1 is the maximum; inactive = score below 0.9.

What was measured:
[1] = read-out: Monokine induced gamma interferon (MIG), CXCL9 (gene 4283); assay: BSK_BE3C_MIG: BioMAP Diversity Plus: BE3C Assay for Monokine induced gamma interferon (MIG) Biomarker Activity (AID 2283035); conditions: primary human bronchial epithelial cells; actives raise or lower the signal
In short: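 ELISA quantified MIG after 24 h exposure of primary bronchial epithelial cultures, analysed in both directions relative to DMSO. Cytotoxicity tracked in parallel cultures by sulforhodamine B staining.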

[2] = read-out: Transforming growth factor beta 1 (TGFb1), TGFB1 (gene 7040); assay: BSK_BE3C_TGFb1: BioMAP Diversity Plus: BE3C Assay for Transforming growth factor beta 1 (TGFb1) Biomarker Activity (AID 2283036); conditions: primary human bronchial epithelial cells; actives raise or lower the signal
In short: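 Bronchial epithelial primary cells are treated with test chemical, then TGF-b1 is quantified by ELISA after 24 hours. Values derive from bidirectional fitting against DMSO, with cytotoxicity checked by SRB staining in parallel cultures.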

[3] = read-out: Plasminogen activator inhibitor-1 (PAI1), SERPINE1 (gene 5054); assay: BSK_BE3C_PAI1: BioMAP Diversity Plus: BE3C Assay for Plasminogen activator inhibitor-1 (PAI1) Biomarker Activity (AID 2283037); conditions: primary human bronchial epithelial cells; actives raise or lower the signal
In short: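 Values derive from bidirectional fitting against DMSO baseline of PAI-1 levels, measured by ELISA in human bronchial epithelial cells 24 h after compound addition.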

[4] = read-out: urokinase plasminogen activator (uPA), PLAU (gene 5328); assay: BSK_BE3C_uPA: BioMAP Diversity Plus: BE3C Assay for urokinase plasminogen activator (uPA) Biomarker Activity (AID 2283038); conditions: primary human bronchial epithelial cells; actives raise or lower the signal
In short: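 Human primary bronchial epithelial cells were exposed to chemical for 24 h, then uPA levels were measured by ELISA. Responses were fitted bidirectionally against DMSO as negative control and baseline. Parallel SRB staining of total protein gauged overt cytotoxicity.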

[5] = read-out: Urokinase-type plasminogen activator receptor (uPAR), PLAUR (gene 5329); assay: BSK_BE3C_uPAR: BioMAP Diversity Plus: BE3C Assay for Urokinase-type plasminogen activator receptor (uPAR) Biomarker Activity (AID 2283039); conditions: primary human bronchial epithelial cells; actives raise or lower the signal
In short: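 Steps: dose human primary bronchial epithelial cells, incubate 24 h, measure uPAR by ELISA, then fit gain- or loss-of-signal response bidirectionally relative to DMSO.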

[6] = read-out: Interleukin-6 (IL6), IL6 (gene 3569); assay: BSK_CASM3C_IL6: BioMAP Diversity Plus: CASM3C Assay for Interleukin-6 (IL6) Biomarker Activity for (AID 2283040); conditions: primary human coronary artery smooth muscle cells; actives raise or lower the signal
[7] = read-out: Tissue plasminogen activator (tPA), PLAT (gene 5327); assay: BSK_BE3C_tPA: BioMAP Diversity Plus: BE3C Assay for Tissue plasminogen activator (tPA) Biomarker Activity (AID 2283041); conditions: primary human bronchial epithelial cells; actives raise or lower the signal
In short: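 Gain- or loss-of-signal in tPA, measured by ELISA, derived by bidirectional fitting against DMSO. Cells: human primary bronchial epithelial; read at 24 h after chemical dosing.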

[8] = read-out: Interleukin-8 (IL8), CXCL8 (gene 3576); assay: BSK_CASM3C_IL8: BioMAP Diversity Plus: CASM3C Assay for Interleukin-8 (IL8) Biomarker Activity (AID 2283042); conditions: primary human coronary artery smooth muscle cells; actives raise or lower the signal;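 note: IL-8 protein level quantified by ELISA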
[9] = read-out: Human Leukocyte Antigen - DR isotype (HLADR), HLA-DRA (gene 3122); assay: BSK_CASM3C_HLADR: BioMAP Diversity Plus: CASM3C Assay for Human Leukocyte Antigen - DR isotype (HLADR) Biomarker Activity (AID 2283043); conditions: primary human coronary artery smooth muscle cells; actives raise or lower the signal;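 note: cell-surface HLA-DR protein level quantified by ELISA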
[10] = read-out: Macrophage colony-stimulating factor (MCSF), CSF1 (gene 1435); assay: BSK_CASM3C_MCSF: BioMAP Diversity Plus: CASM3C Assay for Macrophage colony-stimulating factor (MCSF) Biomarker Activity (AID 2283044); conditions: primary human coronary artery smooth muscle cells; actives raise or lower the signal;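 note: M-CSF protein amount quantified by ELISA after 24 h exposure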
[11] = read-out: Low-density lipoprotein receptor (LDLR), LDLR (gene 3949); assay: BSK_CASM3C_LDLR: BioMAP Diversity Plus: CASM3C Assay for Low-density lipoprotein receptor (LDLR) Biomarker Activity (AID 2283045); conditions: primary human coronary artery smooth muscle cells; actives raise or lower the signal;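 note: LDLR protein level on the cell surface quantified by ELISA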
[12] = read-out: Monocyte Chemoattractant Protein-1 (MCP1), CCL2 (gene 6347); assay: BSK_CASM3C_MCP1: BioMAP Diversity Plus: CASM3C Assay for Monocyte Chemoattractant Protein-1 (MCP1) Biomarker Activity (AID 2283046); conditions: primary human coronary artery smooth muscle cells; actives raise or lower the signal;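 note: MCP-1 level quantified by ELISA 24 h after dosing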
[13] = BSK_CASM3C_Proliferation: Cell Proliferation Assessment in the BioMAP Diversity Plus: CASM3C Assay (AID 2283047); conditions: primary human coronary artery smooth muscle cells;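 note: sulforhodamine B total protein stain as relative cell number at 560 nm; sub-confluent cells exposed 48 h before staining; fitted both ways against DMSO so gain or loss of cell number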
[14] = read-out: Monokine induced gamma interferon (MIG), CXCL9 (gene 4283); assay: BSK_CASM3C_MIG: BioMAP Diversity Plus: CASM3C Assay for Monokine induced gamma interferon (MIG) Biomarker Activity (AID 2283048); conditions: primary human coronary artery smooth muscle cells; actives raise or lower the signal
[15] = read-out: serum amyloid A (SAA), SAA1 (gene 6288); assay: BSK_CASM3C_SAA: BioMAP Diversity Plus: CASM3C Assay for serum amyloid A (SAA) Biomarker Activity (AID 2283049); conditions: primary human coronary artery smooth muscle cells; actives raise or lower the signal;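 note: SAA protein level quantified by ELISA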
[16] = BSK_CASM3C_SRB: Viability Assessment in the BioMAP Diversity Plus: CASM3C Assay (AID 2283050); conditions: primary human coronary artery smooth muscle cells;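 note: total protein by SRB staining as cytotoxicity measure in parallel cultures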
[17] = read-out: Thrombomodulin, THBD (gene 7056); assay: BSK_CASM3C_Thrombomodulin: BioMAP Diversity Plus: CASM3C Assay for Thrombomodulin Biomarker Activity (AID 2283051); conditions: primary human coronary artery smooth muscle cells; actives raise or lower the signal;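 note: thrombomodulin protein level measured by ELISA 24 h after dosing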
[18] = read-out: Tissue Factor, F3 (gene 2152); assay: BSK_CASM3C_TissueFactor: BioMAP Diversity Plus: CASM3C Assay for Tissue Factor Biomarker Activity (AID 2283052); conditions: primary human coronary artery smooth muscle cells; actives raise or lower the signal;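 note: cell surface tissue factor protein level read by ELISA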
[19] = read-out: Interferon-gamma inducible Protein 10 (IP10), CXCL10 (gene 3627); assay: BSK_hDFCGF_IP10: BioMAP Diversity Plus: hDFCGF Assay for Interferon-gamma inducible Protein 10 (IP10) Biomarker Activity (AID 2283053); conditions: primary human foreskin fibroblasts; actives raise or lower the signal
In short: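 Cells: human dermal foreskin fibroblasts. Exposure: 24 h post-dosing. Detection: IP-10 ELISA, with values expressed against DMSO controls and fitted in both directions.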

[20] = read-out: Urokinase-type plasminogen activator receptor (uPAR), PLAUR (gene 5329); assay: BSK_CASM3C_uPAR: BioMAP Diversity Plus: CASM3C Assay for Urokinase-type plasminogen activator receptor (uPAR) Biomarker Activity (AID 2283054); conditions: primary human coronary artery smooth muscle cells; actives raise or lower the signal;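 note: cell-surface uPAR protein level quantified by ELISA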

Measured: AC50

CC(C)c1ccc(CO)cc1
inactive: all assays above

O=C(O)C(F)(F)C(F)(F)C(F)(F)C(F)(F)C(F)(F)C(F)(F)C(F)(F)C(F)(F)C(F)(F)C(F)(F)F
inactive: [6] | [7] | [8] | [9] | [10] | [11] | [12] | [13] | [14] | [15] | [16] | [17] | [18] | [20]
active: [1] 13.8 µM and 5.09 µM and 5.56 µM | [2] 8.28 µM | [3] 12.3 µM and 2.33 µM and 1.73 µM | [4] 11.6 µM and 6.21 µM and 5.27 µM | [5] 26 µM and 5.6 µM and 5.59 µM | [7] 7.65 µM and 5.33 µM | [9] 19.1 µM | [17] 0.141 µM | [19] 6.56 µM and 4.76 µM and 4.7 µM

CCNc1nc(NC(C)(C)C)nc(SC)n1
inactive: all assays above

COC(=O)c1sccc1S(=O)(=O)NC(=O)Nc1nc(C)nc(OC)n1
inactive: all assays above

CC(C)(C)CC(C)(C)c1ccc(O)cc1
active: [1] 34.5 µM | [2] 14.7 µM | [3] 30.9 µM | [4] 26.6 µM | [5] 30 µM | [6] 12 µM | [7] 13.2 µM | [8] 30.3 µM | [9] 11.2 µM | [10] 11.3 µM | [11] 16 µM | [12] 11.9 µM | [13] 10.1 µM | [14] 26.4 µM | [15] 10.7 µM | [16] 13.7 µM | [17] 33.8 µM | [18] 10 µM | [19] 9 µM | [20] 14.8 µM

C[C@]12CCC(=O)C[C@@H]1CC[C@@H]1[C@@H]2CC[C@]2(C)[C@@H](O)CC[C@@H]12
inactive: all assays above

Oc1cccc2cccnc12
active: [1] 5.47 µM | [2] 5.43 µM | [3] 3.45 µM | [4] 3.44 µM | [5] 4.95 µM | [7] 2.07 µM | [9] 3.97 µM | [13] 5.5 µM | [17] 4.74 µM | [19] 0.206 µM
inactive: [6] | [8] | [10] | [11] | [12] | [14] | [15] | [16] | [18] | [20]

C[C@@H]1C[C@@H]([C@H](O)CC2CC(=O)NC(=O)C2)C(=O)[C@@H](C)C1
inactive: [15] | [17] | [18]
active: [1] 14.4 µM | [2] 2.83 µM | [3] 1.63 µM | [4] 6.45 µM | [5] 4.03 µM | [6] 1.27 µM | [7] 2.91 µM | [8] 6.03 µM | [9] 1.84 µM | [10] 4.28 µM | [11] 0.791 µM | [12] 9.46 µM | [13] 1.63 µM | [14] 1.78 µM | [16] 8.63 µM | [19] 2.32 µM | [20] 3.8 µM

CC(C)(OO)c1ccccc1
active: [13] 22.5 µM | [19] 32.7 µM
inactive: all other assays above

Nc1cccc2ccccc12
active: [11] 12.6 µM | [17] 15.2 µM | [19] 31.6 µM
inactive: all other assays above

Nc1ncc([N+](=O)[O-])s1
inactive: all assays above

CC12CC1(C)C(=O)N(c1cc(Cl)cc(Cl)c1)C2=O (stereo not drawn)
inactive: all assays above

NC(=S)Nc1ccccc1
inactive: all assays above

CCCCCCCCC(=O)NCc1ccc(O)c(OC)c1
active: [3] 20 µM | [9] 32.3 µM | [13] 20 µM | [20] 20 µM
inactive: all other assays above

Nc1ccc(-c2ccc(N)c(Cl)c2)cc1Cl
active: [18] 11.6 µM
inactive: all other assays above

O=c1[nH]c(=O)[nH]c(=O)[nH]1
inactive: all assays above

Oc1c(I)cc(I)cc1I
active: [3] 1.83 µM | [5] 2.31 µM | [7] 3.34 µM | [20] 0.191 µM
inactive: all other assays above

O=C(OC1CCCCC1)c1ccccc1C(=O)OC1CCCCC1
active: [7] 8.39 µM | [11] 34.2 µM | [13] 33.4 µM | [16] 20.9 µM | [17] 20.9 µM | [18] 33 µM | [19] 13.4 µM
inactive: all other assays above

O=S(=O)(c1ccc(Cl)cc1)c1ccc(Cl)cc1
inactive: all assays above

O=C(Nc1ccc2[nH]ccc2c1)c1cc2cc(F)ccc2n1Cc1cccc(F)c1
active: [1] 8.22 µM | [3] 5.51 µM | [5] 6.74 µM | [6] 33.5 µM | [7] 5.75 µM | [8] 23.6 µM | [9] 17.8 µM | [10] 33.7 µM | [11] 14.6 µM | [12] 31.6 µM | [13] 21.1 µM | [14] 31.2 µM | [15] 36.7 µM | [16] 28.1 µM | [17] 33 µM | [18] 20 µM | [19] 3.33 µM | [20] 14.6 µM
inactive: [2] | [4]

CCCCCCCCc1ccc(O)cc1
active: [1] 37.7 µM | [2] 30.5 µM | [3] 33.9 µM | [4] 32.7 µM | [5] 32.5 µM | [6] 20.1 µM | [7] 25 µM | [8] 30.1 µM | [9] 20.1 µM | [10] 31.9 µM | [11] 20.1 µM | [12] 27.8 µM | [13] 31.5 µM | [14] 31.2 µM | [15] 36.1 µM | [16] 30.9 µM | [17] 34.6 µM | [18] 28.7 µM | [19] 25.8 µM | [20] 39.1 µM
